Unmarked numbers belong to inactive results.
What follows are compounds tested on Meloidogyne hapla J2 (assay: proportion of mobile M. hapla J2 relative to DMSO control (fraction of DMSO control); higher = more viable, less nematicidal, active = 0.7 or less). Conditions: 60 µM; 5 days; temperature: 20 °C.
How it was run: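 About 25 M. hapla J2 were placed in each well of a 96-well plate in distilled water, and compound was pinned in to a final 60 µM with 0.6% v/v DMSO. The sealed plates were shaken at 200 rpm at 20 °C for 5 days, after which 2 µL of 1 M NaOH went into each well. Mobility was then scored under the microscope and divided by the mean value from DMSO-only wells on the same plate. Each plate held eight such DMSO wells, and two biological replicates were averaged.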

| Structure (SMILES) | proportion of mobile M. hapla J2 |
| --- | --- |
| CCCc1ccc(-c2ccc(-c3nc(-c4ccccn4)no3)cc2)cc1 | 0.978 |
| Cc1cccc(-c2noc(-c3ccc4c(c3)OCO4)n2)c1 | 0.974 |
| CC(C)(C)C(=O)CSc1nnc(-c2ccc(Cl)cc2Cl)o1 | 0.873 |
| Cc1cccc(-c2noc(C3CCCCC3)n2)c1 | 1.01 |
| c1ccc(CSc2nnc(-c3ccccc3)o2)cc1 | 1.04 |
| CC(=O)c1c(C)cc(C)c(CSc2nnc(-c3ccco3)o2)c1C | 0.906 |
| O=C(Nc1ccccc1-c1nc(-c2cccnc2)no1)c1cccs1 | 1.02 |
| Cc1ccc(CSc2nnc(-c3cccc(Br)c3)o2)c(C)c1 | 1.02 |
| O=C(CSc1nnc(-c2cccc(Br)c2)o1)NC1CCCCC1 | 0.778 |
| COc1ccccc1OCc1nc(-c2ccccc2)no1 | 0.973 |
| COc1ccc(-c2nnc(SCc3ccc(C#N)cc3)o2)cc1 | 0.942 |
| CC(Sc1nnc(-c2ccccc2)o1)C(=O)Nc1nccs1 (stereo unspecified) | 1 |
| COc1cccc(-c2nc(-c3ccc(C)cc3)no2)c1 | 0.953 |
| O=C(CSc1nnc(-c2ccco2)o1)Nc1ccc(F)cc1 | 0.939 |
| COc1nc(-c2ccccc2)ccc1-c1noc(-c2ccccc2C)n1 | 0.909 |
| COc1ccc(OCc2nc(-c3cccc(Br)c3)no2)cc1 | 1 |
| Cc1ccc(-c2noc(-c3ccc(Cl)cc3)n2)cc1 | 1.03 |
| COc1ccc(-c2noc(COc3ccc(C)cc3Br)n2)cc1 | 1.01 |
| CC(C)c1ccc(OCc2nc(-c3ccncc3)no2)c(Br)c1 | 0.82 |
| Clc1ccc(CSc2nnc(-c3ccc(Cl)cc3)o2)cc1 | 0.914 |
| Cn1cc(C(=O)CSc2nnc(-c3cccc(Cl)c3)o2)c2ccccc21 | 0.999 |

The compounds below were run on Caenorhabditis elegans dauer (daf-2(e1370)) (assay: proportion of mobile C. elegans dauer larvae relative to DMSO control (fraction of DMSO control); higher = more viable, less nematicidal, active = 0.63 or less; extreme values may be limits of the assay). Conditions: 60 µM; 5 days; temperature: 20 °C.
How it was run: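 Synchronized C. elegans larvae were kept for 48 h at 25 °C on MYOB plates seeded with E. coli OP50 to induce dauer formation, and roughly 20 dauers were transferred into each well of a 96-well plate containing liquid NGM. Compound was pinned in to a final concentration of 60 µM with 0.6% v/v DMSO, and the sealed plates were shaken at 200 rpm for 5 days at 20 °C. The fraction of mobile worms was scored under a dissection microscope against DMSO-only wells and averaged across two biological replicates.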

| Structure (SMILES) | proportion of mobile C. elegans dauer larvae |
| --- | --- |
| COc1nc(C)ccc1-c1noc(-c2ccc(C(C)(C)C)cc2)n1 | 1 |
| Cc1cc(Cl)ccc1OCc1nc(-c2ccc(F)cc2)no1 | 1 |
| COc1ccc(-c2noc(C34CC5CC(CC(C5)C3)C4)n2)cc1 | 1 |
| COc1ccccc1NC(=O)CSc1nnc(-c2cccc3ccccc23)o1 | 1 |
| Cc1cc(Br)ccc1OCc1nc(-c2cccnc2)no1 | 1 |
| O=C(NC1CCCCC1)c1ccccc1-c1nc(-c2ccc(F)cc2)no1 | 1 |
| Cc1ccc(-c2noc(-c3ccccc3OCC(N)=O)n2)cc1 | 1 |
| O=C(c1ccccc1-c1nc(-c2ccc(F)cc2)no1)N1CCCC1 | 1 |
| O=C(CSc1nnc(-c2ccco2)o1)Nc1cc(Cl)ccc1Cl | 1 |
| Cc1cccc(-c2noc(COc3ccc(C)cc3C)n2)c1 | 1 |
| C=C(C)COc1ccc(-c2nc(-c3cccnc3)no2)cc1 | 1 |
| Clc1ccc(-c2nc(-c3ccncc3)no2)c(Cl)c1 | 1 |
| Cc1ccc(C)c(OCc2nc(-c3ccccc3Cl)no2)c1 | 1 |
| Brc1ccc(-c2noc(-c3ccco3)n2)cc1 | 0 (active) |
| Cc1cccc(-c2nc(-c3ccc4c(c3)OCO4)no2)c1 | 1 |
| COc1ccc(-c2nnc(SCC(=O)Nc3ccc(Br)cc3C(C)C)o2)cc1 | 1 |
| Cc1ccc(OCc2nc(-c3ccncc3)no2)c(Br)c1 | 1 |
| Cc1ccccc1-c1nnc(SCc2ccccc2Cl)o1 | 1 |
| CCCc1ccc(-c2ccc(-c3nc(-c4ccccn4)no3)cc2)cc1 | 1 |
| Cc1cccc(-c2noc(-c3ccc4c(c3)OCO4)n2)c1 | 1 |
| CC(C)(C)C(=O)CSc1nnc(-c2ccc(Cl)cc2Cl)o1 | 1 |
| Cc1cccc(-c2noc(C3CCCCC3)n2)c1 | 1 |
| c1ccc(CSc2nnc(-c3ccccc3)o2)cc1 | 1 |
| CC(=O)c1c(C)cc(C)c(CSc2nnc(-c3ccco3)o2)c1C | 1 |
| O=C(Nc1ccccc1-c1nc(-c2cccnc2)no1)c1cccs1 | 1 |
| Cc1ccc(CSc2nnc(-c3cccc(Br)c3)o2)c(C)c1 | 1 |
| O=C(CSc1nnc(-c2cccc(Br)c2)o1)NC1CCCCC1 | 1 |
| COc1ccccc1OCc1nc(-c2ccccc2)no1 | 1 |
| COc1ccc(-c2nnc(SCc3ccc(C#N)cc3)o2)cc1 | 1 |
| CC(Sc1nnc(-c2ccccc2)o1)C(=O)Nc1nccs1 (stereo unspecified) | 1 |
